# Assay results published in ChEMBL document CHEMBL1961873, “Compounds: GSK PKIS; Assays: Nanosyn kinase panel” (2012).
# How the values were obtained:
# [1] = target: Sphingosine kinase 1 (Homo sapiens) (UniProt Q9NYA1); conditions: at 1 µM;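 also: mean SPHK1 inhibition value reported from the GSK PKIS kinase panel screen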
# [2] = target: T1, Sphingosine kinase 2 (Homo sapiens) (UniProt Q9NRA0); conditions: at 0.1 µM
# T1 sequence (whole entry): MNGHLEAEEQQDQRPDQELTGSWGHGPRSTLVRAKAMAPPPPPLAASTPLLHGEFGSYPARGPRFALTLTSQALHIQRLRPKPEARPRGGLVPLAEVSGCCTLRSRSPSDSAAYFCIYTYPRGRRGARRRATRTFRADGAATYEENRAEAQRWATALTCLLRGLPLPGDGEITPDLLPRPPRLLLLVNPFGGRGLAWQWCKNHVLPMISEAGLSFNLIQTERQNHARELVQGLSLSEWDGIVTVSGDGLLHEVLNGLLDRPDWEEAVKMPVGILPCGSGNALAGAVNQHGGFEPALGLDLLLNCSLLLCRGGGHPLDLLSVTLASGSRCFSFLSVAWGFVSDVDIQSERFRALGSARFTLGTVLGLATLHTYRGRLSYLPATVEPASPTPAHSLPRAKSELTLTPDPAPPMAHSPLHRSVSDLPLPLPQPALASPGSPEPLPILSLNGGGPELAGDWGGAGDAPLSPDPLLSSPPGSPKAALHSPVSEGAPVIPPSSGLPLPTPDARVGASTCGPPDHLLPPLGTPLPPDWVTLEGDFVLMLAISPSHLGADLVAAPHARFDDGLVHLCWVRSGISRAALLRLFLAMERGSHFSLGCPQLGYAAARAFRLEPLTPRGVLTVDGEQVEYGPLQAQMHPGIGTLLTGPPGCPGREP
# [3] = target: T1, Sphingosine kinase 2 (Homo sapiens); conditions: at 1 µM
# [4] = target: Casein kinase II subunit alpha (Homo sapiens) (UniProt P68400); conditions: at 0.1 µM
# [5] = target: Casein kinase II subunit alpha (Homo sapiens) (UniProt P68400); conditions: at 1 µM
# [6] = target: T2, Inhibitor of nuclear factor kappa-B kinase subunit alpha (Homo sapiens) (UniProt O15111); conditions: at 0.1 µM
# T2 sequence (whole entry): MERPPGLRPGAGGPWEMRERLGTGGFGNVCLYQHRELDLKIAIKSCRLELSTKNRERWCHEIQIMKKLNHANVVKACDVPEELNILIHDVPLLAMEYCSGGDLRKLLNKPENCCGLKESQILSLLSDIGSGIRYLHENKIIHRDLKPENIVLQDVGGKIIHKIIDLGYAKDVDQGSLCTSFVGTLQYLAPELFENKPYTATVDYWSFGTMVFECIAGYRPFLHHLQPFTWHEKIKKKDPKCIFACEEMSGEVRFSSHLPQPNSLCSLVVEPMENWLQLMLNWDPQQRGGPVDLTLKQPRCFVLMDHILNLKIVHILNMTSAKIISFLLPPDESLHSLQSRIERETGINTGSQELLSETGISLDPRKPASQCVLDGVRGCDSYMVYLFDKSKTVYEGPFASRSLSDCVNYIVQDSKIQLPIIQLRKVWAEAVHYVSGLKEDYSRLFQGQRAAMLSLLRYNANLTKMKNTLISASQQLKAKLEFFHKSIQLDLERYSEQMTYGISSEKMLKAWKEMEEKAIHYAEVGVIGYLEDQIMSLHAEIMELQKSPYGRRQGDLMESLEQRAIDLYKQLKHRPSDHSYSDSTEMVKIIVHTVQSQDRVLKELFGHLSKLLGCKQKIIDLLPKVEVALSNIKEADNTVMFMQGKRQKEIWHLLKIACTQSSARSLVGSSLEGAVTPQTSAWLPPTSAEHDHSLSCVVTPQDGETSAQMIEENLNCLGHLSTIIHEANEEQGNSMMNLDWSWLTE
# [7] = target: T2, Inhibitor of nuclear factor kappa-B kinase subunit alpha (Homo sapiens); conditions: at 1 µM
# [8] = target: T3, Inhibitor of nuclear factor kappa-B kinase subunit beta (Homo sapiens) (UniProt O14920); conditions: at 0.1 µM
# T3 sequence (whole entry): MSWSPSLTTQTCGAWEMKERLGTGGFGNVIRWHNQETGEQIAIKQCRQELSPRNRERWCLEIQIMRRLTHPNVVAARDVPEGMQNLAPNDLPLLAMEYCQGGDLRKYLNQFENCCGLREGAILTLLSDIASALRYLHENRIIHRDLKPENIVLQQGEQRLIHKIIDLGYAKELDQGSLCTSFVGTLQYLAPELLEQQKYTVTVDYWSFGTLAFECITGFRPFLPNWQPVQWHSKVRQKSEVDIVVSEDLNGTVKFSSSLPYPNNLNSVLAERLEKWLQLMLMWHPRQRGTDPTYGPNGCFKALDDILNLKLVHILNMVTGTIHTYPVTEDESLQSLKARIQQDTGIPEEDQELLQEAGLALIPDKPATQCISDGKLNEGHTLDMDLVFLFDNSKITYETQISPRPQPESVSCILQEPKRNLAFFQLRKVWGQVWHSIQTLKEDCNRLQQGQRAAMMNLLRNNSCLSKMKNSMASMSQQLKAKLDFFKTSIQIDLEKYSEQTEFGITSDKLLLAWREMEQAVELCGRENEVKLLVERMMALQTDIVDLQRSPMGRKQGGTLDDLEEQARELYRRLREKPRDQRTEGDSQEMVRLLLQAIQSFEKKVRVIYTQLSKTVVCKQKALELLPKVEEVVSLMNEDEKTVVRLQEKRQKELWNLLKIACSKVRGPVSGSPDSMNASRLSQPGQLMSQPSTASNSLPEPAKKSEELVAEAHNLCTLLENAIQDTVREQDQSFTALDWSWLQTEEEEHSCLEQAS
# [9] = target: T3, Inhibitor of nuclear factor kappa-B kinase subunit beta (Homo sapiens); conditions: at 1 µM
# [10] = target: T4, Inhibitor of nuclear factor kappa-B kinase subunit epsilon (Homo sapiens) (UniProt Q14164); conditions: at 0.1 µM;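 also: mean inhibition of IKKε reported, from the GSK PKIS dataset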
# T4 sequence (whole entry): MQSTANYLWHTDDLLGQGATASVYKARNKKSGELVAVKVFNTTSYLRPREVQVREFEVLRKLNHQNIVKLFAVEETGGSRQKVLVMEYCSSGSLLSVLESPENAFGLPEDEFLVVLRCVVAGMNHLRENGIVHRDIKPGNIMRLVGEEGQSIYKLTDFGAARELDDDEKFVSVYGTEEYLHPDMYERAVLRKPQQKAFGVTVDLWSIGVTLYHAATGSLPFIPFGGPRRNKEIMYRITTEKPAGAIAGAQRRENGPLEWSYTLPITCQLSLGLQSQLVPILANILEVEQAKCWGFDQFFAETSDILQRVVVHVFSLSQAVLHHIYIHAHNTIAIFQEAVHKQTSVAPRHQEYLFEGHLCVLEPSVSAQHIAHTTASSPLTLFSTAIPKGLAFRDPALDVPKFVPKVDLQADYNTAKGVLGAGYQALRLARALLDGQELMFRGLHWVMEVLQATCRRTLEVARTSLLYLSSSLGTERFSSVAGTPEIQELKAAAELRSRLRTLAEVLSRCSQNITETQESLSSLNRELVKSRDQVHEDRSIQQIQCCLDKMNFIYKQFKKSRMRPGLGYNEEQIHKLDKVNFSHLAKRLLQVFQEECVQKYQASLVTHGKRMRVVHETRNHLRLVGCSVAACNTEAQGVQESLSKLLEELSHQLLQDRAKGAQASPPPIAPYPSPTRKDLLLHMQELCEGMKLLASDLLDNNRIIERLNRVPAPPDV
# Sequence of Sphingosine kinase 1 (Homo sapiens) (Q9NYA1 whole entry): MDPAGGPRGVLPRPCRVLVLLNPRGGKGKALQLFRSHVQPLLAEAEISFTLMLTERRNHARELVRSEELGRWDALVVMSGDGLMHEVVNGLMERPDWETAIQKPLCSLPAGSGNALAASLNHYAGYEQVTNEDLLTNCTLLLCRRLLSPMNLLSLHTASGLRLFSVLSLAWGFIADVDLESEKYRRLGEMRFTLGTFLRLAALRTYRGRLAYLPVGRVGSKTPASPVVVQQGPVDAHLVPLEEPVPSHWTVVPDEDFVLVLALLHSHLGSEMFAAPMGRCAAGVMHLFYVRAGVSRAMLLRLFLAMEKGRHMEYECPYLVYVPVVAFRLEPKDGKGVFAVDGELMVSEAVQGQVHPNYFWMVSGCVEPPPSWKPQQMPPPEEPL
# Sequence of Casein kinase II subunit alpha (Homo sapiens) (P68400 whole entry, looked up): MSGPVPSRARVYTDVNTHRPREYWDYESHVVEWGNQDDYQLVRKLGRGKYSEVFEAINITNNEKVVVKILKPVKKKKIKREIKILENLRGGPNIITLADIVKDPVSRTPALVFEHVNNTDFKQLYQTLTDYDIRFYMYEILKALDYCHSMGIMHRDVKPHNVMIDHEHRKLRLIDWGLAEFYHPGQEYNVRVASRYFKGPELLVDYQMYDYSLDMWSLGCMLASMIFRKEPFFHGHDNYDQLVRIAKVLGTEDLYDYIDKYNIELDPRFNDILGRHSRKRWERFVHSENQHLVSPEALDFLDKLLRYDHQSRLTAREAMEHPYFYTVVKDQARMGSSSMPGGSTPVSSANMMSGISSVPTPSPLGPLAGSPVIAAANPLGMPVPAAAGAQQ
Structure (SMILES),inhibition [1] [%],inhibition [2] [%],inhibition [3] [%],inhibition [4] [%],inhibition [5] [%],inhibition [6] [%],inhibition [7] [%],inhibition [8] [%],inhibition [9] [%],inhibition [10] [%]
O=C(Nc1n[nH]c2cc(-c3cc(F)ccc3F)ccc12)C1CC1,-2.44,2.23,0.13,2.27,2.39,8.06,7.87,4.95,5.11,4.29
C/C(Nc1ccc(S(N)(=O)=O)cc1)=C1/C(=O)Nc2ccccc21,2.7,0.02,0.53,-0.1,7.42,4.91,2.59,-0.76,1.17,-2.73
CNC(=O)c1cncc(/C=C/c2c(C)cccc2C)c1,-1.57,0.8,2.92,1.93,5.37,2.95,-0.54,1.19,-0.96,0.37
O=C(Nc1ccc(Oc2ccc3[nH]c(NC(=O)c4ccccc4)nc3c2)cc1)Nc1cc(C(F)(F)F)ccc1F,3.13,17.6,-0.1,2.74,4.99,-5.25,-0.85,4.57,2.88,3.68
Fc1ccc(-c2c(-c3ccncc3)nc3n2CCS3)cc1,1.66,0.08,0.64,2.23,2.3,7.58,3.05,2.88,3.75,4.09
Fc1ccc(-c2nc3n(c2-c2ccncc2)CCS3)cc1,-0.03,-0.14,-0.18,0.53,-1.41,5.66,4.06,6.22,4.63,5.03
c1ccc(Oc2ccc(Nc3ncc(-c4ccccc4)o3)cc2)cc1,0.89,3.77,-0.07,3.77,5.82,5.9,-0.96,1.69,-1.75,1.29
COc1cc(C)c(N(C)C(=O)CN(C)C)cc1Nc1nc(Nc2cccc(F)c2C(N)=O)c2cc[nH]c2n1,-0.02,0.91,-0.35,0.17,4.3,3.63,1.85,2.96,-0.54,1.26
O=C1NC(=O)C(c2cccc(Cl)c2)=C1Nc1ccc(Cl)c(C(=O)O)c1,2.31,-0.06,0.61,2.24,7.88,2.51,-0.25,3.73,4.76,6.56
COc1cc(Nc2ncc3c(C)nc(-c4cccc(C(F)(F)F)c4)n3n2)cc(OC)c1OC,-1.99,0.44,-3.1,9.99,43.1,-0.47,4.04,3.58,3.21,10.6
COc1ccc(C2=C(N3CCc4ccccc43)C(=O)NC2=O)cc1,-5.21,0.83,0.21,5.6,6.96,9.04,6.68,6.54,3.83,13.5
C[C@@H](Oc1cc(-n2cnc3ccc(OC4CCN(C)CC4)cc32)sc1C(N)=O)c1ccccc1Cl,-0.63,-0.31,-1.96,8.71,7.82,6.24,7.13,7.4,4.96,5.46
Fc1ccc(-c2ncn(C3CCNCC3)c2-c2ccnc(Oc3ccc(Oc4ccccc4)cc3)n2)cc1,-0.85,-0.41,-0.56,4.31,4.14,4.44,5.03,5.84,6.14,7.47
FC(F)(F)c1cccc(Nc2nccc(-c3cnn4nc(-c5ccccc5)ccc34)n2)c1,-2.23,-1.01,-0.56,7.97,4.42,1.94,7.04,3.55,3.27,3.76
COc1ccc2cc(-c3c(-c4ccncc4)nc(-c4ccc([S+](C)[O-])cc4C)n3C)ccc2c1 (stereo not given),5.11,0.43,0.76,2.77,3.85,-4.94,-5.55,-0.05,-2.53,-2.45
Clc1ccc(CNc2nccc(-c3cnn4ncccc34)n2)cc1,0.04,-0.11,-0.22,2.95,17.9,1.91,7.65,1,0.32,0.31
CCN(CC)Cc1ccc(Nc2nccc(-c3cnn4ncccc34)n2)cc1,7.74,4.29,2.72,10.9,31.1,3.66,34.9,7.57,17.5,8.95

Structure (SMILES),inhibition [1] [%],inhibition [2] [%],inhibition [3] [%],inhibition [4] [%],inhibition [5] [%],inhibition [6] [%],inhibition [7] [%],inhibition [8] [%],inhibition [9] [%],inhibition [10] [%]
CCS(=O)(=O)c1ccc(OC)c(Nc2ncc(-c3cccc(-c4ccccc4F)c3)o2)c1,0.74,0.06,-2.48,1.79,4.95,3.18,3.18,0.01,-1.42,-1.02
CN1CCN(CCCNc2nc3ccc(Oc4ccc(NC(=O)Nc5cc(C(F)(F)F)ccc5F)cc4)cc3[nH]2)CC1,-1.27,-0.2,-0.28,-2.06,-5.31,3.44,-6.02,0.21,-0.85,-0.49
COc1cc(N2CCN(C(C)C)CC2)ccc1Nc1nc(Nc2ccc(F)cc2C(=O)NC[C@@H](O)CO)c2cc[nH]c2n1,5.85,0.95,0.89,4.77,15.7,6.97,11.1,7.85,9.5,8.4
COc1cc2ncn(-c3cc(OCc4cccs4)c(C(N)=O)s3)c2cc1OC,-0.69,0.11,-0.11,5.63,20.8,3.56,4.87,3.09,6.07,7.67
NC(=O)Cc1ccccc1Oc1nccc(-c2c(-c3ccc(F)cc3)ncn2C2CCNCC2)n1,-2.09,0.16,0.42,1.72,2.63,8.64,0.14,4.37,3.54,2.28
CN(C)CCCNc1nccc(-c2c(-c3ccc(F)cc3)nn3cc(C(F)(F)F)ccc23)n1,-2.46,-0.03,-0.25,1.85,6.47,4.46,-1.7,1.56,0,2.49
NC(=O)c1ccc(Oc2nccc(-c3c(-c4ccc(F)cc4)ncn3C3CCNCC3)n2)cc1,2.16,0.71,0.08,2.95,2.91,5.54,7.33,7.24,6.83,8.54
CCc1nccc2c1nc(-c1nonc1N)n2CC,-1.61,1.28,1.35,0.7,-1.05,2.04,-4.71,0.02,-1.22,0.57
NS(=O)(=O)c1ccc(Nc2cc(-c3ccc(O)c(F)c3)n[nH]2)cc1,-3.17,0,0.11,5.31,29.6,-1.61,3.48,-0.76,0.06,-4.53
NCc1ccc(-n2c(-c3nonc3N)nc3cnccc32)cc1,-0.9,0.05,-0.74,9.32,9.93,7.27,7.43,8.87,7.17,5.51
COc1cc(Nc2ncc(-c3ccccc3)o2)cc(OC)c1OC,0.49,1.41,-0.15,0.33,4.02,2.97,4.62,0.7,4.06,0.76
COc1cc(Nc2ncc3c(C)nc(-c4cccc(Oc5ccccc5)c4)n3n2)cc(OC)c1OC,-0.76,0.82,0,0.59,12.7,2.21,-5.5,1.1,0.16,2.97
O=C(Nc1n[nH]c2cc(-c3ccccc3)ccc12)C1CC1,0.1,-1.1,-0.92,1.99,6.38,2.61,7.25,5.63,3.54,4.3
Cc1ccc(NC(=O)c2ccoc2)cc1-c1ccc(C(=O)NCC2CC2)cc1,-2.32,0.42,-0.05,2.64,1.38,0.11,7.23,3.9,3.86,3.64
COc1cc2ncn(-c3cc(OCCc4ccccc4)c(C(N)=O)s3)c2cc1OC,-2.62,-3.06,0.29,1.36,-0.04,6.65,1.12,3.03,0.18,2.79
O=C1Nc2ccccc2/C1=C/Nc1ccc(-n2cncn2)cc1,-4.72,-0.36,1.3,7.12,12.8,11.8,2.05,9.35,11.4,7.57
